# Data reported in the supplement of paper PMC4466140.
# B1: unnamed (peptide)
# chain: GKKVRPLLVLLLSRA
# B2: unnamed (peptide)
# chain: GTIARPLFLVVLFFI
# How the values were obtained:
# Experiment in all cases: SPOT peptide array binding signal intensity (averaged, normalized) (arbitrary units (background-subtracted, floor 0; scale differs between SH3 domains)); higher = stronger binding of the SH3 domain to the peptide
# AgAbp1 = target: AgAbp1
# Method in brief: (§1)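 Spot intensities were captured after detection with anti-GST antibody, an HRP-linked anti-mouse secondary and luminol, and quantified with Genespotter. The probes were GST-fused SH3 domains from four yeast species, produced in E. coli BL21(DE3), purified on glutathione Sepharose and incubated at 10 μg/ml overnight at 4°C on cellulose-bound synthetic 15-mer peptides with cysteines replaced by serines. Binding signal is the normalized, background-subtracted spot intensity averaged over replicates, and its arbitrary units differ between domains.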
# AgBbc1 = target: AgBbc1
# Method in brief: as §1
# AgBem1-D1 = target: AgBem1-D1
# Method in brief: as §1
# AgBzz1-D1 = target: AgBzz1-D1
# Method in brief: as §1
# AgBzz1-D2 = target: AgBzz1-D2
# Method in brief: as §1
# AgCyk3 = target: AgCyk3
# Method in brief: as §1
# AgFus1 = target: AgFus1
# Method in brief: as §1
# AgHof1 = target: AgHof1
# Method in brief: as §1
# AgHse1 = target: AgHse1
# Method in brief: as §1
# AgLsb1 = target: AgLsb1
# Method in brief: as §1
# AgLsb4 = target: AgLsb4
# Method in brief: as §1
# AgMyo5 = target: AgMyo5
# Method in brief: as §1
# AgNbp2 = target: AgNbp2
# Method in brief: as §1
# AgRvs167 = target: AgRvs167
# Method in brief: as §1
# AgSho1 = target: AgSho1
# Method in brief: as §1
# AgSla1-D1-D2 = target: AgSla1-D1-D2
# Method in brief: as §1
# AgSla1-D3 = target: AgSla1-D3
# Method in brief: as §1
# CaAbp1-D1 = target: CaAbp1-D1
# Method in brief: as §1
# CaAbp1-D2 = target: CaAbp1-D2
# Method in brief: as §1
# CaBbc1 = target: CaBbc1
# Method in brief: as §1
# CaBem1-D1 = target: CaBem1-D1
# Method in brief: as §1
# CaBzz1-D1 = target: CaBzz1-D1
# Method in brief: as §1
# CaBzz1-D2 = target: CaBzz1-D2
# Method in brief: as §1
# CaCyk3 = target: CaCyk3
# Method in brief: as §1
# CaFus1 = target: CaFus1
# Method in brief: as §1
# CaHof1 = target: CaHof1
# Method in brief: as §1
# CaHse1 = target: CaHse1
# Method in brief: as §1
# CaLsb1 = target: CaLsb1
# Method in brief: as §1
# CaLsb4 = target: CaLsb4
# Method in brief: as §1
# CaMyo5 = target: CaMyo5
# Method in brief: as §1
# CaNbp2 = target: CaNbp2
# Method in brief: as §1
# CaRvs167 = target: CaRvs167
# Method in brief: as §1
# CaRvs167-3 = target: CaRvs167-3
# Method in brief: as §1
# CaSho1 = target: CaSho1
# Method in brief: as §1
# CaSla1-D1-D2 = target: CaSla1-D1-D2
# Method in brief: as §1
# CaSla1-D3 = target: CaSla1-D3
# Method in brief: as §1
# ScAbp1 = target: ScAbp1
# Method in brief: as §1
# ScBbc1 = target: ScBbc1
# Method in brief: as §1
# ScBem1-D1 = target: ScBem1-D1
# Method in brief: as §1
# ScBzz1-D1 = target: ScBzz1-D1
# Method in brief: as §1
# ScBzz1-D2 = target: ScBzz1-D2
# Method in brief: as §1
# ScCyk3 = target: ScCyk3
# Method in brief: as §1
# ScFus1 = target: ScFus1
# Method in brief: as §1
# ScHof1 = target: ScHof1
# Method in brief: as §1
# ScHse1 = target: ScHse1
# Method in brief: as §1
# ScLsb1 = target: ScLsb1
# Method in brief: as §1
# ScLsb2 = target: ScLsb2
# Method in brief: as §1
# ScLsb3 = target: ScLsb3
# Method in brief: as §1
# ScLsb4 = target: ScLsb4
# Method in brief: as §1
# ScMyo3 = target: ScMyo3
# Method in brief: as §1
# ScMyo5 = target: ScMyo5
# Method in brief: as §1
# ScNbp2 = target: ScNbp2
# Method in brief: as §1
# ScPex13 = target: ScPex13
# Method in brief: as §1
# ScRvs167 = target: ScRvs167
# Method in brief: as §1
# ScSho1 = target: ScSho1
# Method in brief: as §1
# ScSla1-D1-D2 = target: ScSla1-D1-D2
# Method in brief: as §1
# ScSla1-D3 = target: ScSla1-D3
# Method in brief: as §1
# SpAbp1-D1 = target: SpAbp1-D1
# Method in brief: as §1
# SpBbc1 = target: SpBbc1
# Method in brief: as §1
# SpBzz1-D1 = target: SpBzz1-D1
# Method in brief: as §1
# SpBzz1-D2 = target: SpBzz1-D2
# Method in brief: as §1
# SpCyk3 = target: SpCyk3
# Method in brief: as §1
# SpHof1 = target: SpHof1
# Method in brief: as §1
# SpHof1-2 = target: SpHof1-2
# Method in brief: as §1
# SpHof1-3 = target: SpHof1-3
# Method in brief: as §1
# SpHse1 = target: SpHse1
# Method in brief: as §1
# SpLsb1 = target: SpLsb1
# Method in brief: as §1
# SpLsb4 = target: SpLsb4
# Method in brief: as §1
# SpMyo1 = target: SpMyo1
# Method in brief: as §1
# SpNbp2 = target: SpNbp2
# Method in brief: as §1
# SpPex13 = target: SpPex13
# Method in brief: as §1
# SpRvs167 = target: SpRvs167
# Method in brief: as §1
# SpSla1-D1-D2 = target: SpSla1-D1-D2
# Method in brief: as §1
# SpSla1-D3 = target: SpSla1-D3
# Method in brief: as §1
binder,measurement,setting,value
B1,SPOT peptide array binding signal intensity,AgAbp1,≤ 0
same,SPOT peptide array binding signal intensity,AgBbc1,≤ 0
same,SPOT peptide array binding signal intensity,AgBem1-D1,≤ 0
same,SPOT peptide array binding signal intensity,AgBzz1-D1,23.5
same,SPOT peptide array binding signal intensity,AgBzz1-D2,2
same,SPOT peptide array binding signal intensity,AgCyk3,5
same,SPOT peptide array binding signal intensity,AgFus1,3030
same,SPOT peptide array binding signal intensity,AgHof1,0.5
same,SPOT peptide array binding signal intensity,AgHse1,1180
same,SPOT peptide array binding signal intensity,AgLsb1,≤ 0
same,SPOT peptide array binding signal intensity,AgLsb4,702
same,SPOT peptide array binding signal intensity,AgMyo5,≤ 0
same,SPOT peptide array binding signal intensity,AgNbp2,280
same,SPOT peptide array binding signal intensity,AgRvs167,1.5
same,SPOT peptide array binding signal intensity,AgSho1,795
same,SPOT peptide array binding signal intensity,AgSla1-D1-D2,≤ 0
same,SPOT peptide array binding signal intensity,AgSla1-D3,1
same,SPOT peptide array binding signal intensity,CaAbp1-D1,208
same,SPOT peptide array binding signal intensity,CaAbp1-D2,134
same,SPOT peptide array binding signal intensity,CaBbc1,0.5
same,SPOT peptide array binding signal intensity,CaBem1-D1,≤ 0
same,SPOT peptide array binding signal intensity,CaBzz1-D1,45
same,SPOT peptide array binding signal intensity,CaBzz1-D2,8
same,SPOT peptide array binding signal intensity,CaCyk3,9
same,SPOT peptide array binding signal intensity,CaFus1,3530
same,SPOT peptide array binding signal intensity,CaHof1,1.5
same,SPOT peptide array binding signal intensity,CaHse1,120
same,SPOT peptide array binding signal intensity,CaLsb1,≤ 0
same,SPOT peptide array binding signal intensity,CaLsb4,7.5
same,SPOT peptide array binding signal intensity,CaMyo5,≤ 0
same,SPOT peptide array binding signal intensity,CaNbp2,1520
same,SPOT peptide array binding signal intensity,CaRvs167,28.3
same,SPOT peptide array binding signal intensity,CaRvs167-3,50.8
same,SPOT peptide array binding signal intensity,CaSho1,562
same,SPOT peptide array binding signal intensity,CaSla1-D1-D2,≤ 0
same,SPOT peptide array binding signal intensity,CaSla1-D3,28
same,SPOT peptide array binding signal intensity,ScAbp1,3.5
same,SPOT peptide array binding signal intensity,ScBbc1,≤ 0
same,SPOT peptide array binding signal intensity,ScBem1-D1,≤ 0
same,SPOT peptide array binding signal intensity,ScBzz1-D1,18
same,SPOT peptide array binding signal intensity,ScBzz1-D2,104
same,SPOT peptide array binding signal intensity,ScCyk3,41
same,SPOT peptide array binding signal intensity,ScFus1,1690
same,SPOT peptide array binding signal intensity,ScHof1,≤ 0
same,SPOT peptide array binding signal intensity,ScHse1,1540
same,SPOT peptide array binding signal intensity,ScLsb1,≤ 0
same,SPOT peptide array binding signal intensity,ScLsb2,≤ 0
same,SPOT peptide array binding signal intensity,ScLsb3,97
same,SPOT peptide array binding signal intensity,ScLsb4,≤ 0
same,SPOT peptide array binding signal intensity,ScMyo3,≤ 0
same,SPOT peptide array binding signal intensity,ScMyo5,≤ 0
same,SPOT peptide array binding signal intensity,ScNbp2,237
same,SPOT peptide array binding signal intensity,ScPex13,≤ 0
same,SPOT peptide array binding signal intensity,ScRvs167,9.67
same,SPOT peptide array binding signal intensity,ScSho1,1560
same,SPOT peptide array binding signal intensity,ScSla1-D1-D2,≤ 0
same,SPOT peptide array binding signal intensity,ScSla1-D3,5.5
same,SPOT peptide array binding signal intensity,SpAbp1-D1,52.5
same,SPOT peptide array binding signal intensity,SpBbc1,0.5
same,SPOT peptide array binding signal intensity,SpBzz1-D1,21.5
same,SPOT peptide array binding signal intensity,SpBzz1-D2,≤ 0
same,SPOT peptide array binding signal intensity,SpCyk3,7
same,SPOT peptide array binding signal intensity,SpHof1,157
same,SPOT peptide array binding signal intensity,SpHof1-2,27.8
same,SPOT peptide array binding signal intensity,SpHof1-3,758
same,SPOT peptide array binding signal intensity,SpHse1,1200
same,SPOT peptide array binding signal intensity,SpLsb1,≤ 0
same,SPOT peptide array binding signal intensity,SpLsb4,41
same,SPOT peptide array binding signal intensity,SpMyo1,3.75
same,SPOT peptide array binding signal intensity,SpNbp2,1290
same,SPOT peptide array binding signal intensity,SpPex13,3
same,SPOT peptide array binding signal intensity,SpRvs167,6.83
same,SPOT peptide array binding signal intensity,SpSla1-D1-D2,1
same,SPOT peptide array binding signal intensity,SpSla1-D3,≤ 0
B2,SPOT peptide array binding signal intensity,AgAbp1,≤ 0
same,SPOT peptide array binding signal intensity,AgBbc1,1.25
same,SPOT peptide array binding signal intensity,AgBem1-D1,33
same,SPOT peptide array binding signal intensity,AgBzz1-D1,18
same,SPOT peptide array binding signal intensity,AgBzz1-D2,13.5
same,SPOT peptide array binding signal intensity,AgCyk3,8
same,SPOT peptide array binding signal intensity,AgFus1,1900
same,SPOT peptide array binding signal intensity,AgHof1,0.75
same,SPOT peptide array binding signal intensity,AgHse1,428
same,SPOT peptide array binding signal intensity,AgLsb1,≤ 0
same,SPOT peptide array binding signal intensity,AgLsb4,580
same,SPOT peptide array binding signal intensity,AgMyo5,0.5
same,SPOT peptide array binding signal intensity,AgNbp2,57
same,SPOT peptide array binding signal intensity,AgRvs167,1.33
same,SPOT peptide array binding signal intensity,AgSho1,338
same,SPOT peptide array binding signal intensity,AgSla1-D1-D2,≤ 0
same,SPOT peptide array binding signal intensity,AgSla1-D3,1.75
same,SPOT peptide array binding signal intensity,CaAbp1-D1,56.5
same,SPOT peptide array binding signal intensity,CaAbp1-D2,28.5
same,SPOT peptide array binding signal intensity,CaBbc1,2
same,SPOT peptide array binding signal intensity,CaBem1-D1,15.5
same,SPOT peptide array binding signal intensity,CaBzz1-D1,88
same,SPOT peptide array binding signal intensity,CaBzz1-D2,23.5
same,SPOT peptide array binding signal intensity,CaCyk3,10
same,SPOT peptide array binding signal intensity,CaFus1,3640
same,SPOT peptide array binding signal intensity,CaHof1,16.5
same,SPOT peptide array binding signal intensity,CaHse1,126
same,SPOT peptide array binding signal intensity,CaLsb1,1.25
same,SPOT peptide array binding signal intensity,CaLsb4,≤ 0
same,SPOT peptide array binding signal intensity,CaMyo5,4.5
